Data as given in PubChem BioAssay AID1159580 (chemical genetic matrix, 2015).
The whole screen tested about 5,500 compounds, of which about 2,000 (36%) were called active. Not shown: some 18% with an inconclusive outcome. Some of the results follow. Values without a mark were called inactive. No stated cut-off is given here; in the data, active means normalized growth mostly below about 0.91 (no sharp cut-off); inconclusive means no clear call, values can overlap the other calls; inactive means mostly above about 0.92.

Assay: chemical genetic growth profiling, strain panel (AID 1159580);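 further: tested at 20 µM; growth read once vehicle control cultures reached saturation at 30 °C; 1 = growth at the plate median or of vehicle wells; lower values mean less growth of the strain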
Settings: growth OD

SMILES: O=C1c2ccccc2C(=O)c2ccccc21
- normalized growth (S. cerevisiae deletion strains, locus YJR075W, strain HOC1, active compounds read low): 0.956
- normalized growth (S. cerevisiae deletion strains, locus YKL009W, strain mrt4, active compounds read low): 0.933
- normalized growth (S. cerevisiae deletion strains, locus YKL068W, active compounds read low): 0.986
- normalized growth (S. cerevisiae deletion strains, locus YKL085W, strain MDH1 (second series), active compounds read low): 0.97
- normalized growth (S. cerevisiae deletion strains, locus YKL085W, strain MDH1, active compounds read low): 0.97
- normalized growth (S. cerevisiae deletion strains, locus YKL160W, strain elf1, active compounds read low): 0.986
- normalized growth (S. cerevisiae deletion strains, locus YKL190W, strain CNB1, active compounds read low): 0.98
- normalized growth (S. cerevisiae deletion strains, locus YKR001C, strain vps1, active compounds read low): 0.972
- normalized growth (S. cerevisiae deletion strains, locus YKR026C, strain gcn3, active compounds read low): 1
- normalized growth (S. cerevisiae deletion strains, locus YKR091W, strain srl3, active compounds read low): 1
- normalized growth (S. cerevisiae deletion strains, locus YLL001W, strain dnm1, active compounds read low): 1.01
- normalized growth (S. cerevisiae deletion strains, locus YLL026W, active compounds read low): 0.993
- normalized growth (S. cerevisiae deletion strains, locus YLL041C, strain sdh2, active compounds read low): 0.993
- normalized growth (S. cerevisiae deletion strains, locus YLR027C, strain aat2, active compounds read low): 0.999
- normalized growth (S. cerevisiae deletion strains, locus YLR039C, strain RIC1, active compounds read low): 0.765
- normalized growth (S. cerevisiae deletion strains, locus YLR058C, strain SHM2, active compounds read low): 0.988
- normalized growth (S. cerevisiae deletion strains, locus YLR102C, strain apc9, active compounds read low): 0.989
- normalized growth (S. cerevisiae deletion strains, locus YLR113W, strain HOG1, active compounds read low): 1.1
- normalized growth (S. cerevisiae deletion strains, locus YLR221C, strain rsa3, active compounds read low): 0.969
- normalized growth (S. cerevisiae deletion strains, locus YLR258W, strain gsy2, active compounds read low): 0.993
- normalized growth (S. cerevisiae deletion strains, locus YLR262C, strain YPT6 (second series), active compounds read low): 0.96
- normalized growth (S. cerevisiae deletion strains, locus YLR262C, strain YPT6, active compounds read low): 0.71
- normalized growth (S. cerevisiae deletion strains, locus YLR268W, strain sec22, active compounds read low): 0.974
- normalized growth (S. cerevisiae deletion strains, locus YLR320W, strain mms22, active compounds read low): 0.903
- normalized growth (S. cerevisiae deletion strains, locus YLR330W, strain CHS5, active compounds read low): 0.993
- normalized growth (S. cerevisiae deletion strains, locus YLR342W, strain FKS1 (second series), active compounds read low): 0.938
- normalized growth (S. cerevisiae deletion strains, locus YLR342W, strain FKS1, active compounds read low): 1.01
- normalized growth (S. cerevisiae deletion strains, locus YLR357W, strain rsc2, active compounds read low): 0.976
- normalized growth (S. cerevisiae deletion strains, locus YLR370C, strain arc18, active compounds read low): 0.994
- normalized growth (S. cerevisiae deletion strains, locus YLR371W, strain rom2, active compounds read low): 0.975
- normalized growth (S. cerevisiae deletion strains, locus YLR384C, strain iki3, active compounds read low): 0.994
- normalized growth (S. cerevisiae deletion strains, locus YLR418C, strain cdc73, active compounds read low): 1.01
- normalized growth (S. cerevisiae deletion strains, locus YML016C, strain PPZ1, active compounds read low): 0.992
- normalized growth (S. cerevisiae deletion strains, locus YML032C, strain rad52, active compounds read low): 0.976
- normalized growth (S. cerevisiae deletion strains, locus YML120C, strain ndi1, active compounds read low): 1.01
- normalized growth (S. cerevisiae deletion strains, locus YML124C, strain tub3, active compounds read low): 0.989
- normalized growth (S. cerevisiae deletion strains, locus YMR058W, strain fet3, active compounds read low): 0.948
- normalized growth (S. cerevisiae deletion strains, locus YMR078C, strain ctf18, active compounds read low): 0.995
- normalized growth (S. cerevisiae deletion strains, locus YMR125W, strain sto1, active compounds read low): 1.08
- normalized growth (S. cerevisiae deletion strains, locus YMR129W, active compounds read low): 0.996
- normalized growth (S. cerevisiae deletion strains, locus YMR205C, strain PFK2, active compounds read low): 1.03
- normalized growth (S. cerevisiae deletion strains, locus YMR223W, strain ubp8, active compounds read low): 0.963
- normalized growth (S. cerevisiae deletion strains, locus YMR231W, strain pep5, active compounds read low): 0.998
- normalized growth (S. cerevisiae deletion strains, locus YMR263W, strain SAP30, active compounds read low): 0.97
- normalized growth (S. cerevisiae deletion strains, locus YMR307W, strain GAS1, active compounds read low): 0.804
- normalized growth (S. cerevisiae deletion strains, locus YNL067W, strain RPL9B, active compounds read low): 0.964
- normalized growth (S. cerevisiae deletion strains, locus YNL071W, strain lat1, active compounds read low): 0.955
- normalized growth (S. cerevisiae deletion strains, locus YNL128W, strain TEP1, active compounds read low): 0.946
- normalized growth (S. cerevisiae deletion strains, locus YNL153C, strain GIM3, active compounds read low): 1
- normalized growth (S. cerevisiae deletion strains, locus YNL183C, strain NPR1, active compounds read low): 0.961
- normalized growth (S. cerevisiae deletion strains, locus YNL209W, strain ssb2, active compounds read low): 0.978
- normalized growth (S. cerevisiae deletion strains, locus YNL233W, strain BNI4, active compounds read low): 0.995
- normalized growth (S. cerevisiae deletion strains, locus YNL248C, strain rpa49, active compounds read low): 0.837 (active)
- normalized growth (S. cerevisiae deletion strains, locus YNL250W, strain rad50, active compounds read low): 0.974
- normalized growth (S. cerevisiae deletion strains, locus YNL271C, strain bni1, active compounds read low): 0.978
- normalized growth (S. cerevisiae deletion strains, locus YNL298W, strain CLA4, active compounds read low): 0.975
- normalized growth (S. cerevisiae deletion strains, locus YNL307C, strain MCK1, active compounds read low): 0.971
- normalized growth (S. cerevisiae deletion strains, locus YNL322C, strain KRE1 (second series), active compounds read low): 1.03
- normalized growth (S. cerevisiae deletion strains, locus YNL322C, strain KRE1, active compounds read low): 0.987
- normalized growth (S. cerevisiae deletion strains, locus YNR049C, strain mso1, active compounds read low): 0.995
- normalized growth (S. cerevisiae deletion strains, locus YNR052C, strain pop2, active compounds read low): 0.99
- normalized growth (S. cerevisiae deletion strains, locus YOL006C, strain TOP1, active compounds read low): 0.97
- normalized growth (S. cerevisiae deletion strains, locus YOL012C, strain htz1): 0.796
- normalized growth (S. cerevisiae deletion strains, locus YOL147C, strain pex11, active compounds read low): 1.01
- normalized growth (S. cerevisiae deletion strains, locus YOR001W, strain rrp6, active compounds read low): 0.991
- normalized growth (S. cerevisiae deletion strains, locus YOR061W, strain CKA2, active compounds read low): 0.988
- normalized growth (S. cerevisiae deletion strains, locus YOR069W, strain VPS5, active compounds read low): 1.01
- normalized growth (S. cerevisiae deletion strains, locus YOR070C, strain gyp1, active compounds read low): 0.996
- normalized growth (S. cerevisiae deletion strains, locus YOR080W, strain dia2, active compounds read low): 1.01
- normalized growth (S. cerevisiae deletion strains, locus YOR083W, strain WHI5, active compounds read low): 0.963
- normalized growth (S. cerevisiae deletion strains, locus YOR106W, strain vam3, active compounds read low): 0.945
- normalized growth (S. cerevisiae deletion strains, locus YOR136W, strain idh2, active compounds read low): 0.985
- normalized growth (S. cerevisiae deletion strains, locus YOR144C, strain elg1, active compounds read low): 0.992
- normalized growth (S. cerevisiae deletion strains, locus YOR184W, strain ser1, active compounds read low): 0.942
- normalized growth (S. cerevisiae deletion strains, locus YOR231W, strain MKK1, active compounds read low): 1.02
- normalized growth (S. cerevisiae deletion strains, locus YOR265W, strain rbl2, active compounds read low): 0.993
- normalized growth (S. cerevisiae deletion strains, locus YOR270C, strain vph1, active compounds read low): 0.804
- normalized growth (S. cerevisiae deletion strains, locus YOR290C, strain snf2, active compounds read low): 0.973
- normalized growth (S. cerevisiae deletion strains, locus YOR316C, strain cot1, active compounds read low): 0.996
- normalized growth (S. cerevisiae deletion strains, locus YPL051W, strain arl3, active compounds read low): 0.926
- normalized growth (S. cerevisiae deletion strains, locus YPL055C, strain LGE1, active compounds read low): 0.9
- normalized growth (S. cerevisiae deletion strains, locus YPL078C, strain atp4, active compounds read low): 0.96
- normalized growth (S. cerevisiae deletion strains, locus YPL106C, strain sse1, active compounds read low): 0.954
- normalized growth (S. cerevisiae deletion strains, locus YPL240C, strain hsp82, active compounds read low): 0.995
- normalized growth (S. cerevisiae deletion strains, locus YPL241C, strain CIN2, active compounds read low): 0.953
- normalized growth (S. cerevisiae deletion strains, locus YPL256C, strain CLN2, active compounds read low): 1.08
- normalized growth (S. cerevisiae deletion strains, locus YPR119W, strain clb2, active compounds read low): 0.996
- normalized growth (S. cerevisiae deletion strains, locus YPR141C, strain kar3, active compounds read low): 0.99
- normalized growth (S. cerevisiae deletion strains, locus YPR163C, strain tif3, active compounds read low): 0.996
- normalized growth (S. cerevisiae deletion strains, locus YPR167C, strain met16, active compounds read low): 1
- normalized growth (S. cerevisiae deletion strains, strain wtn01, active compounds read low): 0.988
- normalized growth (S. cerevisiae strains, strain wild type, active compounds read low): 0.995
